# Several values for one entry are separate records, joined by “and”; a condition that tells them apart may be missing. Identical values can stand only once. Values without a mark were called inactive. Records with an inconclusive call do not appear. Activity calls are given as the source filed them. Unless noted, the call rests on the fitted dose curve; in most records, active means well fitted curve in either direction with a large enough effect (not every such curve was filed as active); inconclusive means small, poorly fitted or top-dose-only effect, or another doubt; inactive means flat fitted curve, though single readings scatter.
# Experiments:
# [1] = AP1 Signaling Pathway (AID 357); conditions: ME-180 AP-1-bla reporter, EGF-induced, beta-lactamase ratio, 5 h;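 further: ME-180 reporter cells stimulated with EGF at its EC50 level; on the % scale 0 is the no-effect control and ±100 the full control effect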
# Outline: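 A ratiometric CCF4 readout (405 nm excitation; 460 and 530 nm emission) quantified AP-1-driven beta-lactamase in ME-180 cells after 5 h with compound and EC50 EGF; AC50 values were derived for activators and inhibitors.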
# [2] = biological target: Cytochrome P450 1A2 (Homo sapiens) (UniProt P05177); assay: p450-cyp1a2 (AID 410; calls by dose curve; further: potency means the concentration at half of the fitted maximal effect;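 on activity change, negative = inhibition: -100% = full effect of reference inhibitor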); conditions: recombinant CYP1A2, luciferin-ME demethylation, luminescence; series mostly up to 25.6 µM
# Outline: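 Human CYP1A2 (20nM) demethylated Luciferin-ME at its Km (100uM) in 100mM KPO4. After 10 min compound preincubation, NADPH regeneration ran the reaction 60 min at room temperature. Luciferin was read by luminescence, normalized to 57 uM furafylline.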
# [3] = biological target: Glucocorticoid receptor (Homo sapiens) (UniProt P04150); assay: GR-GFP Redistribution (AID 450;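 active means compounds whose dose series gives a full or clear partial fitted curve of increased nuclear translocation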; further: potency means the concentration at half of the fitted maximal effect); conditions: U2OS GR-GFP nuclear translocation, laser cytometry, 2 h
# [4] = biological target: Glucocorticoid receptor (Homo sapiens) (UniProt P04150); assay: GR-EFC Redistribution (AID 451; calls by dose curve; further: potency means the concentration at half of the fitted maximal effect); conditions: CHO-K1 GR-EFC translocation, beta-gal luminescence, 2 h
# Outline: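 CHO-K1 cells expressing nuclear EA and GR-ED fragments of b-gal; compounds titrated up to 46 uM final, 2 h at 37 C. GR nuclear translocation read as complemented b-gal luminescence after 1 h RT detection.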
# [5] = biological target: Mitogen-activated protein kinase 10 (Mus musculus) (UniProt Q61831); assay: JNK3 AlphaScreen Assay (AID 530); conditions: JNK3 lysate, c-Jun phosphorylation; series mostly up to 57.1 µM;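 further: kinase came from lysate of stimulated human HepG2 cells; signal reports phosphorylation of biotinylated GST-cJun 1-79 at Ser73 with 10 µM ATP; on the % scale 0 is the no-effect control and ±100 the full control effect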
# Outline: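 qHTS format: compounds tested as titrations against IL-1beta/TNF-alpha-activated HepG2 lysate JNK3 with biotin-GST-cJun substrate and 10 uM ATP at room temperature. Loss of anti-phospho-cJun AlphaScreen signal indicates inhibition.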
# [6] = biological target: 3',5'-cyclic-AMP phosphodiesterase 4B (Homo sapiens) (UniProt Q07343); assay: qHTS Assay for Inhibitors of PDE-IV (AID 607; active means well fitted activation curve with a large enough effect in the main read-out, with a control signal flat, not every such curve was filed as active; further: % of control where 0% means no effect); conditions: HEK293 ACTOne CNG channel cells, membrane potential fluorescence; series mostly up to 22.9 µM
# Outline: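 Live HEK293 cells with a modified cyclic nucleotide-gated (CNG) channel report intracellular cAMP via membrane-potential dye fluorescence (ex 535/em 590 nm). Endogenous PDE-IV was targeted. Compounds were tested at up to 22.9 uM final; RO 20-1724 100 uM served as control.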
# [7] = NFAT Signaling Pathway (AID 444); conditions: Jurkat NFAT-bla M1, carbachol, beta-lactamase ratio, 5 h;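 further: carbachol stimulus at about its EC50 of 1 µM final; on the % scale 0 is the no-effect control and ±100 the full control effect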
# Outline: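 Jurkat cells with NFAT-driven β-lactamase reporter and co-expressed M1 receptor, stimulated with carbachol (final 1 uM, ~EC50), compound titration, 5 h at 37 °C. CCF4 loaded 1 h at RT; 460/530 nm ratio gave %activity and AC50.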
# [8] = Stat Signaling Pathway (AID 446); conditions: ME-180 (cervical carcinoma) SIE beta-lactamase reporter, IL-6 stimulated, 5 h; at 17.2 µM (top of the series);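 further: ME-180 cervical cancer cells given 40 pM IL-6 alongside compound; SIE-controlled beta-lactamase reporter measured as 460/530 nm FRET emission ratio; on the % scale 0 is the no-effect control and ±100 the full control effect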
# Outline: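 IL-6/STAT signaling read in ME-180 cells via an SIE beta-lactamase reporter. Stimulus was 40 pM IL-6 (its AC50) for 5 hrs, so both activation and inhibition register.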
# [9] = Cell Viability - BJ (AID 421; calls by dose curve;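 further: potency means the concentration at half of the fitted maximal effect; cells exposed to compound for 40 hours at 37 °C before readout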); conditions: BJ fibroblast viability, qHTS
# Outline: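 Quantitative HTS: ATP depletion in BJ cells after 40 hr compound exposure in complete culture medium, detected with CellTiter-Glo; AC50 from standard Hill fits.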
# [10] = Cell Viability - Jurkat (AID 426;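 active means dose-dependent loss of cell ATP signal giving a full or clear fitted curve, ranked by lower potency value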; further: potency means the concentration at half of the fitted maximal effect); conditions: qHTS
# Outline: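 Jurkat (clone E6-1, human T-cell leukemia) cells, 5000/well in complete medium, were exposed to compound for 40 hr at 37 °C. Viability was read as intracellular ATP by CellTiter-Glo luminescence; AC50 came from Hill fits of concentration-response data.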
# [11] = Cell Viability - Hek293 (AID 427;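 active means compounds whose dose-response curve shows a full or clear partial loss of cell viability, called from curve shape rather than a numeric limit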;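 further: potency means the concentration at half of the fitted maximal effect; cells exposed to compound for 40 hours at 37 °C before reading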); conditions: qHTS
# Outline: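 AC50 values derive from Hill-modelled concentration-response of ATP-based luminescence, normalized between DMSO-only and 100 uM tamoxifen controls. Cells were exposed in complete culture medium for 40 hr at 37 °C before detection.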
# [12] = Cell Viability - HepG2 (AID 433; calls by dose curve;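 further: potency means the concentration at half of the fitted maximal effect; potency for ATP loss meaning cytotoxicity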); conditions: qHTS
# Outline: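 Cytotoxicity read as ATP loss (CellTiter-Glo luminescence) after 40 hr compound exposure of HepG2, 1500 cells/well, 37 °C. AC50 by Hill equation; 0% set by DMSO, 100% inhibition by 100 uM tamoxifen.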
# [13] = Cell Viability - N2a (AID 540; active means well fitted curve in the direction sought with a large enough effect; an effect the other way counts as inactive or inconclusive;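 further: plate controls were DMSO alone for no effect and tamoxifen control for full effect; nearly all actives have a fitted effect of over 45% in size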); conditions: N2a mouse neuroblastoma cell viability; activity change, negative = cytotoxicity: at 92.2 µM (top of the series)
# Outline: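 Mouse neuroblastoma N2a cells (1500/well) were preincubated 5 hr at 37 °C, then exposed to compounds for 40 hr at 37 °C in complete medium. Viability was read as intracellular ATP by CellTiter-Glo luminescence; AC50 from Hill fits.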
# [14] = Cell Viability - NIH 3T3 (AID 541; active means well fitted curve in the direction sought with a large enough effect; an effect the other way counts as inactive or inconclusive;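 further: plate controls were DMSO alone for no effect and tamoxifen positive control for full effect; nearly all actives have a fitted effect of over 25% in size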); conditions: NIH 3T3 cell viability, qHTS; activity change, negative = cytotoxicity: at 92.2 µM (top of the series)
# Outline: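 NIH 3T3 mouse embryo fibroblasts (1000 cells/well) were plated in complete medium and treated with compound for 40 hr at 37 °C. Viability was read as intracellular ATP by CellTiter-Glo luminescence; AC50 values came from Hill-equation fits of concentration-response data.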
# [15] = Cell Viability - HUV-EC-C (AID 542; active means well fitted curve in the direction sought with a large enough effect; an effect the other way counts as inactive or inconclusive; further: on the % scale 0 is the no-effect control and ±100 the full control effect; nearly all actives have a fitted effect of over 35% in size); conditions: HUV-EC-C endothelial cell viability, qHTS; series mostly up to 92.2 µM
# Outline: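 HUV-EC-C normal human vascular endothelial cells, 1000 cells/well, pre-incubated 5 hr at 37 °C, then exposed to compounds for 40 hr at 37 °C in complete medium. Viability measured as intracellular ATP by CellTiter-Glo luminescence; AC50 from Hill fits.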
# [16] = Cell Viability - H-4-II-E (AID 543; active means well fitted curve in the direction sought with a large enough effect; an effect the other way counts as inactive or inconclusive; further: on the % scale 0 is the no-effect control and ±100 the full control effect; nearly all actives have a fitted effect of over 35% in size); conditions: H-4-II-E rat hepatoma viability; series mostly up to 92.2 µM
# Outline: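 Rat hepatoma H-4-II-E cells (1500/well) were plated, incubated 5 hr at 37 °C, then exposed to compounds for 40 hr at 37 °C. Cellular ATP was read by CellTiter-Glo luminescence; AC50 came from Hill-equation fits of concentration-response data.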
# [17] = Cell Viability - SH-SY5Y (AID 544; active means well fitted curve in the direction sought with a large enough effect; an effect the other way counts as inactive or inconclusive;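 further: 0% = DMSO alone and -100% = 100 µM tamoxifen; nearly all actives have a fitted effect of over 55% in size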); conditions: SH-SY5Y neuroblastoma cell viability; series mostly up to 92.2 µM
# Outline: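 Human neuroblastoma SH-SY5Y cells (1500/well) in complete medium were exposed to compounds for 40 hr at 37 °C; intracellular ATP was then quantified by CellTiter-Glo luminescence after 20 min at room temperature. AC50 came from Hill-equation concentration-response fits.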
# [18] = Cell Viability - Renal Proximal Tubule (AID 545; active means well fitted curve in the direction sought with a large enough effect; an effect the other way counts as inactive or inconclusive;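 further: 0% = DMSO only and -100% = 100 µM tamoxifen; nearly all actives have a fitted effect of over 40% in size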); conditions: renal proximal tubule cells viability, primary cells of rat origin; series mostly up to 91.7 µM
# Outline: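 Viability taken as intracellular ATP (CellTiter-Glo luminescence) after 40 hr, 37 °C compound treatment of primary proximal tubule cells from rat kidney, 1000 cells/well; Hill-equation fits of qHTS concentration-response data gave AC50.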
# [19] = Cell Viability - Mesenchymal (AID 546; active means well fitted curve in the direction sought with a large enough effect; an effect the other way counts as inactive or inconclusive;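 further: cells exposed to compound for 40 hours before reading; 0% = DMSO only and -100% = 100 µM tamoxifen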); conditions: mesenchymal cells viability, qHTS; series mostly up to 91.7 µM
# Outline: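 Human kidney mesenchymal cells from normal renal glomeruli, 1000 cells/well, rested 5 hr at 37 °C, then treated 40 hr at 37 °C in complete medium. Cellular ATP read by CellTiter-Glo luminescence; AC50 from Hill-equation fits.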
# Glucocorticoid receptor (Homo sapiens), sequence (P04150 whole entry, looked up, the tested form may be a part): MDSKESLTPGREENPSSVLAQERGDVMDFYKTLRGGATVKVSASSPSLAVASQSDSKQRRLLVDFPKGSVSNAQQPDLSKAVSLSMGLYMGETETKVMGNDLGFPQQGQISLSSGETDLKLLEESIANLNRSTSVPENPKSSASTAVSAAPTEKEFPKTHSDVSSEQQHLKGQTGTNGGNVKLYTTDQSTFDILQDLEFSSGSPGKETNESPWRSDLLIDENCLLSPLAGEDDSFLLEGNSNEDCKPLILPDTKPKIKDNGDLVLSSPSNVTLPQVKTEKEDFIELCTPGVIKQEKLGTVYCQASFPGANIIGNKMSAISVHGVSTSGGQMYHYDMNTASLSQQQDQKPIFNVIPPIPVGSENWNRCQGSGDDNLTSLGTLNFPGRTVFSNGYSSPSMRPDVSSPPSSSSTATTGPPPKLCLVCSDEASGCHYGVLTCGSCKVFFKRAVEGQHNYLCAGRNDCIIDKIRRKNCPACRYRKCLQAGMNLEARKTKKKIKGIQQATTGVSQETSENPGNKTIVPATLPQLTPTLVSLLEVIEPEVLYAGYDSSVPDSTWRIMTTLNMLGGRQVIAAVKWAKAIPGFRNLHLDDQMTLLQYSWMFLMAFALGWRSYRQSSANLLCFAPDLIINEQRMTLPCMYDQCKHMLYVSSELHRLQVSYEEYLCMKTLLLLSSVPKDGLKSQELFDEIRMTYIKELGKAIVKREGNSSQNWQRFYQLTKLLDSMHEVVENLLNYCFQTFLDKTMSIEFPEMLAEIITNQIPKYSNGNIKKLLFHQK
# 3',5'-cyclic-AMP phosphodiesterase 4B (Homo sapiens), sequence (Q07343 whole entry, looked up): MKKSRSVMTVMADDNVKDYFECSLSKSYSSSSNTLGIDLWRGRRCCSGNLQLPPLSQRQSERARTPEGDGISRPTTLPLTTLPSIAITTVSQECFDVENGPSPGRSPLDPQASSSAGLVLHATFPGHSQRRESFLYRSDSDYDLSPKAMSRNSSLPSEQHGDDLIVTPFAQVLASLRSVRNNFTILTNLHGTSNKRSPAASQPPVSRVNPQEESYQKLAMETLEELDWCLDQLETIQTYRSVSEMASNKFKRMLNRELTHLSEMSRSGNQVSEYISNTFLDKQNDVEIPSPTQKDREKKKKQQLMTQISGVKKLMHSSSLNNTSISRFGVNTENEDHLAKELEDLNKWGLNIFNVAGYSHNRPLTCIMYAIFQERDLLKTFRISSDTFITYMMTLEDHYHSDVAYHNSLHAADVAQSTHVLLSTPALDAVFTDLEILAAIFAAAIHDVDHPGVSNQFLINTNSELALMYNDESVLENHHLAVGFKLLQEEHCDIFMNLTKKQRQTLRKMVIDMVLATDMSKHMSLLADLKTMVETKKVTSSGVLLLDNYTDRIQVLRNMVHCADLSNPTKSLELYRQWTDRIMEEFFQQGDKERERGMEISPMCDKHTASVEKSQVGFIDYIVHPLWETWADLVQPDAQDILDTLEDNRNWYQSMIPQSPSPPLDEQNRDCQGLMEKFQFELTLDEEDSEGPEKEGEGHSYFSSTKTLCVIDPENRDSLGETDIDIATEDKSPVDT
# Cytochrome P450 1A2 (Homo sapiens), sequence (P05177 whole entry, looked up): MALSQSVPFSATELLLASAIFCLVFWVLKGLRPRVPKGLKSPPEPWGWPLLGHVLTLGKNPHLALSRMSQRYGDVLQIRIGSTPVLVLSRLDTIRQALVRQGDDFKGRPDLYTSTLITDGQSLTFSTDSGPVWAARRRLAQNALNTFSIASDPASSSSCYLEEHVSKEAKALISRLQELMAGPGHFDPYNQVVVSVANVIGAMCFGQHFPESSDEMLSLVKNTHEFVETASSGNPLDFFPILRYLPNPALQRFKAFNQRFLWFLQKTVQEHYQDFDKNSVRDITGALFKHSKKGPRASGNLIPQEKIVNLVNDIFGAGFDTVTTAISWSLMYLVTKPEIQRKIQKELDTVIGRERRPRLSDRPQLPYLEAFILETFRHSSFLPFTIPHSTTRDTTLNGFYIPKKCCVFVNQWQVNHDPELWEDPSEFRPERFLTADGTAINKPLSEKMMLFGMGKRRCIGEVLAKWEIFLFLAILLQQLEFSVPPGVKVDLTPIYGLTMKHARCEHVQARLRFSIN
smiles,measurement,setting,value
COc1ccc2c(c1)C(=O)N(CCc1ccc(S(=O)(=O)NC(=O)NC3CCCCC3)cc1)C(=O)C2(C)C,"activity change, negative = inhibition",[1]; at 17.2 µM (top of the series),12.1%
same,Potency,[2],inactive
same,Potency,[3],> 20.6 µM
same,Potency,[4],> 20.6 µM
same,Potency,[5],inactive
same,outcome,[6],inactive
OCCN1CCN(CCCN2c3ccccc3Sc3ccc(Cl)cc32)CC1,"activity change, negative = inhibition",[1]; at 17.2 µM (top of the series),25.4% and 10.4%
same,"activity change, negative = inhibition",[1]; at 38 µM (top of the series),7.4%
same,Potency,[3],> 20.6 µM
same,Potency,[4],> 46 µM and > 20.6 µM
same,Potency,[5],inactive
same,outcome,[6],inactive
CCCn1cnc2c1c(=O)n(CCCCC(C)=O)c(=O)n2C,"activity change, negative = inhibition",[1]; at 38 µM (top of the series),-2.42%
same,Potency,[2],12.6 µM (active)
same,"activity change, negative = inhibition",[7]; at 38 µM (top of the series),9.62%
same,Potency,[3],> 46 µM
same,Potency,[4],> 46 µM
same,Potency,[5],inactive
same,outcome,[6],inactive
NC1CCN(c2cccc(Cl)n2)CC1,"activity change, negative = inhibition",[1]; at 38 µM (top of the series),2.98%
same,Potency,[2],20 µM (active) and 15.8 µM (active)
same,"activity change, negative = inhibition",[7]; at 38 µM (top of the series),-6.65%
same,Potency,[3],> 46 µM
same,Potency,[4],> 46 µM
same,Potency,[5],inactive
same,outcome,[6],inactive
Cc1c(Cl)cccc1Nc1ccccc1C(=O)O,"activity change, negative = inhibition",[1]; at 17.2 µM (top of the series),-25.1% and -19.5%
same,Potency,[2],3.16 µM (active)
same,"activity change, negative = inhibition",[7]; at 17.2 µM (top of the series),-35.5%
same,"activity, negative = inhibition",[8],-15.1% and -25.4%
same,Potency,[3],> 20.6 µM
same,Potency,[4],> 20.6 µM
same,Potency,[5],inactive
CC(=O)OCC(=O)[C@@]1(O)CC[C@H]2[C@@H]3CCC4=CC(=O)CC[C@]4(C)[C@H]3C(=O)C[C@@]21C,"activity change, negative = inhibition",[1]; at 17.2 µM (top of the series),0.362%
CCOc1ccc2ccccc2c1C(=O)N[C@@H]1C(=O)N2[C@@H]1SC(C)(C)[C@@H]2C(=O)O,"activity change, negative = inhibition",[1]; at 17.2 µM (top of the series),0.437%
same,Potency,[2],inactive
same,"activity change, negative = inhibition",[7]; at 17.2 µM (top of the series),1.54%
same,Potency,[3],> 20.6 µM
same,Potency,[4],> 20.6 µM
same,Potency,[5],inactive
same,outcome,[6],inactive
Cc1cc(CC(=O)O)n(C)c1C(=O)c1ccc(Cl)cc1,"activity change, negative = inhibition",[1]; at 17.2 µM (top of the series),2.5%
same,Potency,[9],> 92 µM
same,Potency,[10],> 92 µM
same,Potency,[11],> 92 µM
same,Potency,[12],> 92 µM
same,"activity change, negative = inhibition",[7]; at 17.2 µM (top of the series),1.18%
same,"activity, negative = inhibition",[8],8.99%
same,Potency,[3],> 20.6 µM
same,Potency,[4],> 20.6 µM
same,Potency,[5],inactive
same,"activity change, negative = cytotoxicity",[13],-9.12%
same,Potency,[14],inactive
same,Potency,[15],inactive
same,Potency,[16],inactive
same,Potency,[17],inactive
same,Potency,[18],inactive
same,outcome,[19],inactive
same,outcome,[6],inactive

# Reference: PubChem BioAssay (NCATS)
